{"source": "PubChem BioAssay (NCATS)", "note": "Inconclusive results are not listed. A call without a number means that no potency is given here. Activity calls are given as the source filed them. The call rests on the fitted dose curve; in most records, active means well fitted inhibition curve with a large enough effect; inconclusive means small, poorly fitted or top-dose-only effect; inactive means flat fitted curve, though single readings scatter."}
{"system": "Zika virus NS2B-NS3 protease", "assay": "Primary screen GU AMC qHTS for Zika virus inhibitors (AID 1347154); further: nearly all actives have a fitted effect of over 70% in size", "settings": "Zika NS2B-NS3 unlinked protease, AMC fluorogenic substrate; series mostly up to 54.1 µM", "source_text": "Avindra Nath, Ph.D., National Institute of Neurological Disorders and Stroke (NINDS), Bethesda, MD\nRadhakrishnan Padmanabhan, Ph.D., Georgetown University (GU), Washington D.C.\nZika Virus causes congenital defects, including microcephaly and is associated with Guillain-Barre syndrome, eningoencephalitis and myelitis in infected adult. […] Using a target-based approach, we hope to establish a screening paradigm to uncover novel, cell-active NS2B-NS3 protease (Zika Virus) specific inhibitors from NCATS' collection of small molecules using qHTS.\nEarly Translation Branch (ETB)\nNational Center for Advancing Translational Sciences (NCATS), Rockville, MD\nNational Institute of Health (NIH), Bethesda, Maryland\nPadmanabhan lab provided the NS2B hydrophilic domain and NS3 protease domain in a noncovalent complex used for the unlinked assay. Control compound aprotinin is obtained from Thermo Scientific (#78432; Waltham, Massachusetts). NS2B-NS3 AMC substrate (Bz-Nle-Lys-Arg-Arg-AMC; Nle-KRR-AMC) purchased from Bachem (#I-1995; Torrance, CA). Ac-VKTGKR-AMC purchased from Genscript or Bachem, Ac-FAAGKR-AMC purchased from Genscript, Ac-GLVKRR-AMC purchased from Genscript, Ac-LKKR-AMC purchased from Genscript.\nGU AMC unlinked NS2B-NS3 protease qHTS protocol\nBriefly, 3 microL of Zika virus unlinked NS2B-NS3 protease (25 nM for linked final concentration), in assay buffer (10 mM Tris-HCl pH 8.0 with 0.01% Tween 20) was dispensed into a 1,536-well solid-bottom black plate (Greiner Bio One, Monroe, NC). […] Plates were then read immediately on a ViewLux High-throughput CCD imager (PerkinElmer, Waltham, MA) equipped with standard UV fluorescence optics (340(30) nm excitation, 450(20) nm emission) then incubated (room temperature, protected from light) for 15 minutes (~20% conversion). The change in fluorescence intensity over the 15-minute reaction period was normalized against no-inhibitor and no-enzyme controls and the resulting percent inhibition data were fitted to a 4-parameter Hill equation. Aprotinin was used as the intraplate control."}
{"smiles": "COCCOCC(OC)OC", "Potency": "inactive"}
{"smiles": "Nc1c(I)cc(I)c(C(=O)N(CCC(=O)O)c2ccccc2)c1I", "Potency": "inactive"}
{"smiles": "CCN(CC)CC(=O)OCC(=O)[C@@]1(O)CC[C@H]2[C@@H]3CCC4=CC(=O)CC[C@]4(C)[C@H]3[C@@H](O)C[C@@]21C", "Potency": "inactive"}
{"smiles": "CC(=O)c1cc2ccccc2s1", "Potency": "inactive"}
{"smiles": "Nc1cc(C(F)(F)F)ccc1S", "Potency": "inactive"}
{"smiles": "N=C(N)c1ccc(OCCCOc2ccc(C(=N)N)cc2)cc1", "Potency": "inactive"}
{"smiles": "Cc1cccc(N(C)C(=S)Oc2ccc3c(c2)C2CCC3C2)c1", "note": "(stereo not given)", "Potency": "inactive"}
{"smiles": "CCN(CC)CCN", "Potency": "inactive"}
{"smiles": "O=C(Oc1ccccc1)c1ccccc1O", "Potency": "inactive"}
{"smiles": "CC(C)=CCC/C(C)=C/CC/C(C)=C/CCC(=O)OC/C=C(\\C)CCC=C(C)C", "Potency": "inactive"}
{"smiles": "CC(C)(C)C(=O)OCOC(=O)C1N2C(=O)CC2S(=O)(=O)C1(C)C", "note": "(stereo not given)", "Potency": "inactive"}
{"smiles": "O=C1Cc2cc(Cl)ccc2N1", "Potency": "inactive"}
{"smiles": "O=C1Nc2cc(Cl)ccc2Oc2ccccc21", "Potency": "inactive"}
{"smiles": "Cc1cc2nc3ccc(=[N+](C)C)cc-3sc2cc1N", "Potency": "inactive"}
{"smiles": "Cc1onc(-c2c(Cl)cccc2Cl)c1C(=O)Cl", "Potency": "inactive"}
{"smiles": "CC(=O)OCC(=O)[C@@]1(O)[C@H](OC(C)=O)C[C@H]2[C@@H]3CCC4=CC(=O)C=C[C@]4(C)[C@@]3(F)[C@@H](O)C[C@@]21C", "Potency": "inactive"}
{"smiles": "CCc1cc(S(=O)(=O)O)c2cc(C(C)C)cccc1-2", "Potency": "inactive"}
{"smiles": "Nc1c[n+](N2CCOCC2)no1", "Potency": "inactive"}
{"smiles": "O=C(O)Cn1cnnn1", "Potency": "inactive"}
{"smiles": "COc1ccccc1OCC1CNC(=O)O1", "note": "(stereo not given)", "Potency": "inactive"}
{"smiles": "O=C(O)c1ccccc1Nc1cc(Cl)ccc1C(=O)O", "Potency": "inactive"}
{"smiles": "Nc1nnnn1-c1ccccc1", "Potency": "inactive"}
{"smiles": "C[C@]12CCC(=O)C=C1CC[C@@H]1[C@@H]2[C@@H](O)C[C@@]2(C)[C@H]1CC[C@]2(O)C(=O)COC(=O)CCC(=O)O", "Potency": "inactive"}
{"smiles": "Cc1ccccc1C(=O)N1CC/C(=N\\OS(=O)(=O)O)c2ccc(Cl)cc21", "Potency": "inactive"}
{"smiles": "Cc1sccc1Br", "Potency": "inactive"}
{"smiles": "CC(=O)O[C@H]1CC[C@@]2(C)C(=CC[C@@H]3[C@@H]2CC[C@]2(C)C(C(C)=O)=CC[C@@H]32)C1", "Potency": "inactive"}
{"smiles": "CN(C(=O)C(Cl)Cl)c1ccc(OC(=O)c2ccco2)cc1", "Potency": "inactive"}
{"smiles": "N#Cc1cc(NC(=O)C(=O)O)c(Cl)c(NC(=O)C(=O)O)c1", "Potency": "inactive"}
{"smiles": "CCCCCC[C@@H](CCC)C(=O)O", "Potency": "inactive"}
{"smiles": "Oc1ccc(CCNCCCCCCNCCc2ccccc2)cc1O", "Potency": "inactive"}
{"smiles": "C[C@@H]1CCC[C@H](C)N1CCCC(O)(c1ccccc1)c1ccccn1", "note": "(stereo not given in full)", "Potency": "inactive"}
{"smiles": "CC(=O)[C@@]1(O)CC[C@H]2[C@@H]3C[C@H](C)C4=CC(=O)CC[C@]4(C)[C@H]3CC[C@@]21C", "Potency": "inactive"}
{"smiles": "C1=CC2C3C=CC(C3)C2C1", "note": "(stereo not given)", "Potency": "inactive"}
{"smiles": "C[C@@H](C1=C(CCN(C)C)Cc2ccccc21)c1ccccn1", "Potency": "inactive"}
{"smiles": "Cc1ccc(C(=O)Oc2ccc(C(O)CNC(C)(C)C)cc2OC(=O)c2ccc(C)cc2)cc1", "note": "(stereo not given)", "Potency": "inactive"}
{"smiles": "NS(=O)(=O)c1ccc(N2CCCCS2(=O)=O)cc1", "Potency": "inactive"}
{"smiles": "CC(C)=CCNc1ncnc2c1ncn2[C@@H]1O[C@H](CO)[C@@H](O)[C@H]1O", "Potency": "inactive"}
{"smiles": "O=C(CO)[C@@H](O)[C@H](O)[C@@H](O)CO", "Potency": "inactive"}
{"smiles": "C[C@H]1C[C@H](O)c2ccsc2S1(=O)=O", "Potency": "inactive"}
{"smiles": "CCOC(=O)NNc1ccc(N(CC)CC(C)O)nn1", "note": "(stereo not given)", "Potency": "inactive"}
